# How the values were obtained:
# Test in all cases: DAPPL (digital affinity profiling via proximity ligation, sequencing); 10 mM Tris-HCl pH 7.5, 50 mM NaCl, 1 mM DTT, 4% glycerol, room temperature, 30 min; GST-TFs on glutathione beads, 16-mer random dsDNA library, 0.1% formaldehyde crosslink after washing; high values mean tight binding
# FLI1 = biological target: T1, FLI1 (Homo sapiens, UniProt Q01543 1-452); conditions: protein: recombinant; tags: N-terminal GST; dsDNA, one strand shown
# T1 sequence: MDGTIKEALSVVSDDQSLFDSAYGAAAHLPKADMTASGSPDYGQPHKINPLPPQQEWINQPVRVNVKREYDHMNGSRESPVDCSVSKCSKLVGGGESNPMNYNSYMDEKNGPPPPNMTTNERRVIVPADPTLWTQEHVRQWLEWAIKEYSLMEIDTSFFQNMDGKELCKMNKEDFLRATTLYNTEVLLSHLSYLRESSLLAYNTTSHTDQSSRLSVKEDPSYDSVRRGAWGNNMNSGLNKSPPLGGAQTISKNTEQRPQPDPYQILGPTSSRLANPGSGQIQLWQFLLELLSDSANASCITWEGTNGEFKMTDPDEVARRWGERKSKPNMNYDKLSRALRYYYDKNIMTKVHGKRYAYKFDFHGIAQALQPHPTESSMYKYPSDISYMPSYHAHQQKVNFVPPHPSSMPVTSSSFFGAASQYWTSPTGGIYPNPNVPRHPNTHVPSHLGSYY
# Outline: (§1)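 Binding signal is defined as a hexamer's read frequency for one factor over its frequency for the tag-only sample. To obtain reads, GST-fused human transcription factors were expressed in yeast, captured on glutathione beads, barcoded with DNA and pooled with that sample. Pools met 200 nmole of a 16-mer random double-stranded DNA library in Tris/NaCl/DTT/glycerol buffer for 30 min at room temperature before washing, 0.1% formaldehyde crosslinking, proximity ligation (BsaI/T4 ligase, 1 h, 37 °C), PCR and Illumina NextSeq500 sequencing.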
# ELK1 = biological target: T2, ELK1 (Homo sapiens, UniProt P19419 1-428); conditions: protein: recombinant; tags: N-terminal GST; dsDNA, one strand shown
# T2 sequence: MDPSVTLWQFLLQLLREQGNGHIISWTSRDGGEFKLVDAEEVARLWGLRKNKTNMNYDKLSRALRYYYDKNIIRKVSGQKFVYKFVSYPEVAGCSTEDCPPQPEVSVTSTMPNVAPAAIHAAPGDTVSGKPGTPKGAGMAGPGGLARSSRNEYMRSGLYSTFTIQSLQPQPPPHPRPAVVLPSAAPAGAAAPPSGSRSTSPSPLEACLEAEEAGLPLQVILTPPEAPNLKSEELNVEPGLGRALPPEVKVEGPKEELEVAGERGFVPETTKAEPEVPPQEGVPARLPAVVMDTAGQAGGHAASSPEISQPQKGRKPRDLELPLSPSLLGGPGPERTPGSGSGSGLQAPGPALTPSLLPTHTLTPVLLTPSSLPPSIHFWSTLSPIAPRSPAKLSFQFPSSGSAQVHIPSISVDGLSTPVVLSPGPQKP
# Outline: as §1
# GABPA = biological target: T3, GABPA (Homo sapiens, UniProt Q06546 1-454); conditions: protein: recombinant; tags: N-terminal GST; dsDNA, one strand shown
# T3 sequence: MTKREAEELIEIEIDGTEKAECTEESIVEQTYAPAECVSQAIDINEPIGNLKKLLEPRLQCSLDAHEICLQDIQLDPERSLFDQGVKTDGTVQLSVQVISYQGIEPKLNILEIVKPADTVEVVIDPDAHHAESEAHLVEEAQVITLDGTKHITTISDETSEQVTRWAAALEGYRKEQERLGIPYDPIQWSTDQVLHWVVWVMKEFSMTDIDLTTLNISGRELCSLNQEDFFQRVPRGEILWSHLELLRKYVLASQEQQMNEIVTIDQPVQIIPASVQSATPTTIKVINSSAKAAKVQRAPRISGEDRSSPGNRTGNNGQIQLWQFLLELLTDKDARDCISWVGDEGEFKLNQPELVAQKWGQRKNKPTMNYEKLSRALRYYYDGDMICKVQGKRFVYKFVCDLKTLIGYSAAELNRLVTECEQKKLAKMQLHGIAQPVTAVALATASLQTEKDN
# Outline: as §1
# ERG = biological target: T4, ERG (Homo sapiens, UniProt P11308 1-479); conditions: protein: recombinant; tags: N-terminal GST; dsDNA, one strand shown
# T4 sequence: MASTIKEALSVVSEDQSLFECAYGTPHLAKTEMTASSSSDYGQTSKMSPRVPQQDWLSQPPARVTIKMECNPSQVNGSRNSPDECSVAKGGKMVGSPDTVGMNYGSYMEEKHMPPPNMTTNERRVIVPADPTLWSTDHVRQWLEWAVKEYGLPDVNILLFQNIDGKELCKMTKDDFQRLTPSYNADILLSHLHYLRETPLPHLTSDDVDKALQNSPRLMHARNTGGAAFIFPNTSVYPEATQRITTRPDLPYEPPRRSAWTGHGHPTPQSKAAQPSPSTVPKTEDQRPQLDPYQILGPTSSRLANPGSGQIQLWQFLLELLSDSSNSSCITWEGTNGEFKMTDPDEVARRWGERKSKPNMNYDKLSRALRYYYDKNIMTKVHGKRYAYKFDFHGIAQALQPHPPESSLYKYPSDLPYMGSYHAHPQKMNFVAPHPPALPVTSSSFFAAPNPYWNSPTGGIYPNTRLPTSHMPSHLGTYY
# Outline: as §1
# ELF1 = ELF1 (Homo sapiens, UniProt P32519 1-619); conditions: protein: recombinant; tags: N-terminal GST; dsDNA, one strand shown
# Outline: as §1
# EHF = biological target: T5, EHF (Homo sapiens, UniProt Q9NZC4 1-300); conditions: protein: recombinant; tags: N-terminal GST; dsDNA, one strand shown
# T5 sequence: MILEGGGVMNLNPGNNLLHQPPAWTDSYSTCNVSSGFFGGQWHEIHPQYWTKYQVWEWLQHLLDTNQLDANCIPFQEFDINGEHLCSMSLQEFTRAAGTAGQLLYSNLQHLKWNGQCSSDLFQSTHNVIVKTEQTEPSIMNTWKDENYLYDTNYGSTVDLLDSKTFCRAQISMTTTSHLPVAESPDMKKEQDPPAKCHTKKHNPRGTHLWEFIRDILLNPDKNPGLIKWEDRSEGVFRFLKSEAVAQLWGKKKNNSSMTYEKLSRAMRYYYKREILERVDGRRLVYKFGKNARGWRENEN
# Outline: as §1
# SPI1 = SPI1 (Homo sapiens, UniProt P17947 1-270); conditions: protein: recombinant; tags: N-terminal GST; dsDNA, one strand shown
# Outline: as §1
# SPIB = SPIB (Homo sapiens, UniProt Q01892 1-262); conditions: protein: recombinant; tags: N-terminal GST; dsDNA, one strand shown
# Outline: as §1
# ELK3 = biological target: T6, ELK3 (Homo sapiens, UniProt P41970 1-407); conditions: protein: recombinant; tags: N-terminal GST; dsDNA, one strand shown
# T6 sequence: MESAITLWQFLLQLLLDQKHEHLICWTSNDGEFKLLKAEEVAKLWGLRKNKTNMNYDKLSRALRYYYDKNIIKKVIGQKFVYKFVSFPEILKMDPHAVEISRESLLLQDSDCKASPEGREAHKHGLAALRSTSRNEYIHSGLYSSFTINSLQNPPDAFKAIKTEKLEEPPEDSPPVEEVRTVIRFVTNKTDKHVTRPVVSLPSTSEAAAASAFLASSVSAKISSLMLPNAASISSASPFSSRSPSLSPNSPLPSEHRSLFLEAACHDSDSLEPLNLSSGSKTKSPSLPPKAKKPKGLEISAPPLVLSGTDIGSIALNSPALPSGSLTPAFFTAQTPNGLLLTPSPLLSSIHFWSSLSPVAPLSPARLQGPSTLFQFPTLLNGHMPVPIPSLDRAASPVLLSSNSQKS
# Outline: as §1
# FEV = biological target: T7, FEV (Homo sapiens, UniProt Q99581 1-238); conditions: protein: recombinant; tags: N-terminal GST; dsDNA, one strand shown
# T7 sequence: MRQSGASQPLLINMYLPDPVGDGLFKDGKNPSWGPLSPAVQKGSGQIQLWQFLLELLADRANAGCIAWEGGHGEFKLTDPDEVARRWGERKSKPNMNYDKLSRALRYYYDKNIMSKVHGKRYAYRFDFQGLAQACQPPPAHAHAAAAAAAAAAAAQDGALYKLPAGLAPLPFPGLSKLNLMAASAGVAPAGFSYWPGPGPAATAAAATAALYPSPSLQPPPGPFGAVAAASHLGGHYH
# Outline: as §1
# ETV5 = ETV5 (Homo sapiens, UniProt P41161 1-510); conditions: protein: recombinant; tags: N-terminal GST; dsDNA, one strand shown
# Outline: as §1
# HSF1 = HSF1 (Homo sapiens, UniProt Q00613 1-529); conditions: protein: recombinant; tags: N-terminal GST; chain copies: 3; dsDNA, one strand shown
# Outline: as §1
# SPIC = biological target: T8, SPIC (Homo sapiens, UniProt Q8N5J4 1-248); conditions: protein: recombinant; tags: N-terminal GST; dsDNA, one strand shown
# T8 sequence: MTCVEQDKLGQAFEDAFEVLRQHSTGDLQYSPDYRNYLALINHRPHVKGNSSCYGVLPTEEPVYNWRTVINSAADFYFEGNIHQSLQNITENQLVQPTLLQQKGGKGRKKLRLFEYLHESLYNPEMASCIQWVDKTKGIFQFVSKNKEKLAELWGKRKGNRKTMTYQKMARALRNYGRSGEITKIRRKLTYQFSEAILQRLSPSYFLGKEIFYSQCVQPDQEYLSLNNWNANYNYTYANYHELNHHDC
# Outline: as §1
# ELF4 = ELF4 (Homo sapiens, UniProt Q99607 1-663); conditions: protein: recombinant; tags: N-terminal GST; dsDNA, one strand shown
# Outline: as §1
# ELK4 = biological target: T9, ELK4 (Homo sapiens, UniProt P28324-2 1-405); conditions: protein: recombinant; tags: N-terminal GST; dsDNA, one strand shown
# T9 sequence: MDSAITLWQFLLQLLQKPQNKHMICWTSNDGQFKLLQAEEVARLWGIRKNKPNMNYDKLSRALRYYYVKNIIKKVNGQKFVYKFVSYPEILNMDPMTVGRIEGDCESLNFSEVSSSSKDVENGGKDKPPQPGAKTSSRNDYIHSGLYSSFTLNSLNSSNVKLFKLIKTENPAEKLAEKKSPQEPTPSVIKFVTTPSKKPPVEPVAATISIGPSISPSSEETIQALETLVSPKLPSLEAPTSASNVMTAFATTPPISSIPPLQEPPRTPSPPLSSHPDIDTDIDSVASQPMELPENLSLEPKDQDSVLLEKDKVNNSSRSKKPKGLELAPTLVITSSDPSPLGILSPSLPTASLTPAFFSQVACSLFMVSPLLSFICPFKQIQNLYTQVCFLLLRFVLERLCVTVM
# Outline: as §1
# ETV2 = biological target: T10, ETV2 (Homo sapiens, UniProt O00321 1-342); conditions: protein: recombinant; tags: N-terminal GST; dsDNA, one strand shown
# T10 sequence: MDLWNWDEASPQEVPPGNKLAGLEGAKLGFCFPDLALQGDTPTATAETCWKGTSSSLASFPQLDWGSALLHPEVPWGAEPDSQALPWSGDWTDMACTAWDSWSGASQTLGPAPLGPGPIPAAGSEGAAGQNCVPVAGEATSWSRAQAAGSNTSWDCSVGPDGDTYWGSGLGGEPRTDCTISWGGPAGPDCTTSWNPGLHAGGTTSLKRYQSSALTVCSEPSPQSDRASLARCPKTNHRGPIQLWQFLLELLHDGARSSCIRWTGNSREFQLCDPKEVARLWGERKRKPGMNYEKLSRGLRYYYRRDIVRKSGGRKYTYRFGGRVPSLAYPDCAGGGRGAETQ
# Outline: as §1
# ELF3 = biological target: T11, ELF3 (Homo sapiens, UniProt P78545 1-371); conditions: protein: recombinant; tags: N-terminal GST; dsDNA, one strand shown
# T11 sequence: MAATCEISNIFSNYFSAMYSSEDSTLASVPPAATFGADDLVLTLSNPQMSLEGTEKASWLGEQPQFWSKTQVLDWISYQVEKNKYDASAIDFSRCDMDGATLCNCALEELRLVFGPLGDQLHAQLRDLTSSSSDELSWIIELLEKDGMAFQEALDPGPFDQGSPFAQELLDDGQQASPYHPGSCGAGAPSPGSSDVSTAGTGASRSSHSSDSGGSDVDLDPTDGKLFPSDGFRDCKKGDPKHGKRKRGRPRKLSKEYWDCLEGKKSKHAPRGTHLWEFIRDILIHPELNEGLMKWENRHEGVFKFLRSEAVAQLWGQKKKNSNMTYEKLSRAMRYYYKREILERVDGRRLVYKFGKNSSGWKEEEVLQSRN
# Outline: as §1
# CRX = CRX (Homo sapiens, UniProt O43186 1-299); conditions: protein: recombinant; tags: N-terminal GST; dsDNA, one strand shown
# Outline: as §1
# ETV1 = ETV1 (Homo sapiens, UniProt P50549 1-477); conditions: protein: recombinant; tags: N-terminal GST; dsDNA, one strand shown
# Outline: as §1
# Sequence of CRX (O43186 whole entry): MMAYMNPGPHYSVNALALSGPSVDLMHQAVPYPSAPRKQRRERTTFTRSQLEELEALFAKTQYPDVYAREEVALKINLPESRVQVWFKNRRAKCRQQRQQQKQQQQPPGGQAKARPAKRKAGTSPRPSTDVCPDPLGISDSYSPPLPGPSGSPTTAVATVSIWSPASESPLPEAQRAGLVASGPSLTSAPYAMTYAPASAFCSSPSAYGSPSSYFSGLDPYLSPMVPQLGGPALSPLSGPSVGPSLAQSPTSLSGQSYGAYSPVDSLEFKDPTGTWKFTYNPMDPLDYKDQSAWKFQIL
# Sequence of SPIB (Q01892 whole entry): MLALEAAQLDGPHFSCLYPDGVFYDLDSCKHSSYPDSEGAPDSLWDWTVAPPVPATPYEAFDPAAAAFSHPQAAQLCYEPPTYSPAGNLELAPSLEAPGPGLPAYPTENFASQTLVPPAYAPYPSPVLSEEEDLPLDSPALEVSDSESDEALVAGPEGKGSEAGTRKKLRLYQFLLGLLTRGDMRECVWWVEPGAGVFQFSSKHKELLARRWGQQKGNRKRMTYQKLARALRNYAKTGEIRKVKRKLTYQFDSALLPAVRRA
# Sequence of ETV5 (P41161 whole entry): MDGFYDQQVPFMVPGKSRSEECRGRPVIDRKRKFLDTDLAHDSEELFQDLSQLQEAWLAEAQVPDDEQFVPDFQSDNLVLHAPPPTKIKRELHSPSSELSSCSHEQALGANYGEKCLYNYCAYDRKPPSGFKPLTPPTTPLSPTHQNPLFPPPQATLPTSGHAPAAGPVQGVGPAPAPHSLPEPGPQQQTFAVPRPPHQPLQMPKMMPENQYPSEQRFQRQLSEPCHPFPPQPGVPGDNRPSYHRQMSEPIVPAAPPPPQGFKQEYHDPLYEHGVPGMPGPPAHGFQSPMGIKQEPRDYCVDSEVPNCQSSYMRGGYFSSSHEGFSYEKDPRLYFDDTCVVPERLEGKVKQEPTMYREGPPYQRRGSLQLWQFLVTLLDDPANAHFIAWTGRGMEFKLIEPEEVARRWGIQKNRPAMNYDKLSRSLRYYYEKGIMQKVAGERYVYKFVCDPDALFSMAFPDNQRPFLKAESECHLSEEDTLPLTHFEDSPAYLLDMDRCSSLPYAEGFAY
# Sequence of ETV1 (P50549 whole entry): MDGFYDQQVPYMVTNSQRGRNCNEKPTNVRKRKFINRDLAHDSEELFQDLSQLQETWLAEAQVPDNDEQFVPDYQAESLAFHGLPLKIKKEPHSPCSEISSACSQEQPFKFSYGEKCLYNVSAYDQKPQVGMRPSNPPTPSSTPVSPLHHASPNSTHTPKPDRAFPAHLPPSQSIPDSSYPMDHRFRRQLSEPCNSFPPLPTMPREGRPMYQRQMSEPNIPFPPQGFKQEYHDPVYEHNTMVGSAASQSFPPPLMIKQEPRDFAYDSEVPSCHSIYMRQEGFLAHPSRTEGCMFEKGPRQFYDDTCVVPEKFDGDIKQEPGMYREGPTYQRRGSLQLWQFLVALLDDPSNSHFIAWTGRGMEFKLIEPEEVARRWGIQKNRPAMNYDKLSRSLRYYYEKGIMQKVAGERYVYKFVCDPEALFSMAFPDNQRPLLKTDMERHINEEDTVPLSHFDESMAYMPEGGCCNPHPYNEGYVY
# Sequence of HSF1 (Q00613 whole entry): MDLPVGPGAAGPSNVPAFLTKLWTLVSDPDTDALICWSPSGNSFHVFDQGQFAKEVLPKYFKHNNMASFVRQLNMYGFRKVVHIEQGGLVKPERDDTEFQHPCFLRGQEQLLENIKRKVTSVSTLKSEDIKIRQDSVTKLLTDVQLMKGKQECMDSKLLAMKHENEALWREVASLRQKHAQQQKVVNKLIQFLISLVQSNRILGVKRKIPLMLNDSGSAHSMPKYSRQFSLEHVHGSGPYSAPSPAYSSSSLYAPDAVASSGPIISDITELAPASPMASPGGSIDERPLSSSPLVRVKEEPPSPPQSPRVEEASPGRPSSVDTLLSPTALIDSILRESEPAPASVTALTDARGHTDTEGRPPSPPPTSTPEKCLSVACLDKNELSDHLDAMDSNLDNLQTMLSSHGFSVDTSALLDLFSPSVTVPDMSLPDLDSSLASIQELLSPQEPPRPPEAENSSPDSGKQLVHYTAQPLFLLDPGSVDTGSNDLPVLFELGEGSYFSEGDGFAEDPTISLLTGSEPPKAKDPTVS
# Sequence of ELF1 (P32519 whole entry): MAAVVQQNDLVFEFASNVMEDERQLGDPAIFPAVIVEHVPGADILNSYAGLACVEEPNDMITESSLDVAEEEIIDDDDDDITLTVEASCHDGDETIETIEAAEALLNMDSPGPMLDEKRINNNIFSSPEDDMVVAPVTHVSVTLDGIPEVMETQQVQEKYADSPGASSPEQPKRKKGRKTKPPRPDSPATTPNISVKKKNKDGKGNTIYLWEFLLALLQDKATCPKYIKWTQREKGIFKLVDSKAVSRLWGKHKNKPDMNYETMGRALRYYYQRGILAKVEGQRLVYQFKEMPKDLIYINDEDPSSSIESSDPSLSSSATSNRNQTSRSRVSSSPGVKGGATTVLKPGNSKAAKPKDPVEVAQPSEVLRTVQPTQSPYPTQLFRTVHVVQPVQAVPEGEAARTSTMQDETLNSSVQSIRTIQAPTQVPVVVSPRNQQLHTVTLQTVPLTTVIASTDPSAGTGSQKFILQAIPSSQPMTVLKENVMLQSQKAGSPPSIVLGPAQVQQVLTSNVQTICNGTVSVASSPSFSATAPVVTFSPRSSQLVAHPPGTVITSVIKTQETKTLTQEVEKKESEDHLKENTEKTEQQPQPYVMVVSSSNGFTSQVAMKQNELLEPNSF
# Sequence of ELF4 (Q99607 whole entry): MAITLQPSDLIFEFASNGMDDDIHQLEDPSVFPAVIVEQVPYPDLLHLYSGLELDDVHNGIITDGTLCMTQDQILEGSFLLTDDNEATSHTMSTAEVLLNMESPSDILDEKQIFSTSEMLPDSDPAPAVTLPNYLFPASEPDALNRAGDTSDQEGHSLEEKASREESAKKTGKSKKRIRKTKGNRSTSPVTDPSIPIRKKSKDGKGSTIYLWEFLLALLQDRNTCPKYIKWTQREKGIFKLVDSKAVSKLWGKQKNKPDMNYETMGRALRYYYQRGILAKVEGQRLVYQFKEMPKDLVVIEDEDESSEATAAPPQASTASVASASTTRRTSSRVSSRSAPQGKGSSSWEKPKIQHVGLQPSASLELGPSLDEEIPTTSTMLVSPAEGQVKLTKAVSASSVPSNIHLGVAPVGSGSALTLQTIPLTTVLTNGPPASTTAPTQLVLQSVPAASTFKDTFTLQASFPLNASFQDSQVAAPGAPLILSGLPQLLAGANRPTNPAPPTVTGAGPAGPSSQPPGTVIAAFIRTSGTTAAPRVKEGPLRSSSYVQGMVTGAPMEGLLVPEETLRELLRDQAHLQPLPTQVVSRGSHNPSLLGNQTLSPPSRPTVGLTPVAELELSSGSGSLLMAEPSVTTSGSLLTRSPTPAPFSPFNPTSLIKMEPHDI
sequence,measurement,setting,value
TTTCGG,binding signal,FLI1,"1.08 fold enrichment (6-mer frequency, TF over GST control)"
same,binding signal,ELK1,"1.14 fold enrichment (6-mer frequency, TF over GST control)"
same,binding signal,GABPA,"1.14 fold enrichment (6-mer frequency, TF over GST control)"
same,binding signal,ERG,"1.26 fold enrichment (6-mer frequency, TF over GST control)"
same,binding signal,ELF1,"1.22 fold enrichment (6-mer frequency, TF over GST control)"
same,binding signal,EHF,"1.18 fold enrichment (6-mer frequency, TF over GST control)"
same,binding signal,SPI1,"1.36 fold enrichment (6-mer frequency, TF over GST control)"
same,binding signal,SPIB,"1.14 fold enrichment (6-mer frequency, TF over GST control)"
same,binding signal,ELK3,"1.22 fold enrichment (6-mer frequency, TF over GST control)"
same,binding signal,FEV,"1.15 fold enrichment (6-mer frequency, TF over GST control)"
same,binding signal,ETV5,"1.13 fold enrichment (6-mer frequency, TF over GST control)"
same,binding signal,HSF1,"1.39 fold enrichment (6-mer frequency, TF over GST control)"
same,binding signal,SPIC,"1.05 fold enrichment (6-mer frequency, TF over GST control)"
same,binding signal,ELF4,"1.21 fold enrichment (6-mer frequency, TF over GST control)"
same,binding signal,ELK4,"1.14 fold enrichment (6-mer frequency, TF over GST control)"
same,binding signal,ETV2,"1.16 fold enrichment (6-mer frequency, TF over GST control)"
same,binding signal,ELF3,"1.22 fold enrichment (6-mer frequency, TF over GST control)"
same,binding signal,CRX,"1.25 fold enrichment (6-mer frequency, TF over GST control)"
same,binding signal,ETV1,"1.31 fold enrichment (6-mer frequency, TF over GST control)"

# — article PMC7862700, “An all-to-all approach to the identification of sequence-specific readers for epigenetic DNA modifications on cytosine”
